Experimental data published in the supplement of paper PMC10849652.
Targets with a hit are over-represented here; the source holds about 7,900 in all. About 0.6% of all pairs of compound and target were hits.

What was measured:
Experiment in all cases: log2 fold change, soluble protein after heating vs DMSO (PISA); higher = thermal stabilisation; K562 cells, 10 uM, 30 min; active = over 0.2 and 3.5 SD of the protein, either way, in both replicates (recomputed)
[1] = compound: C#Cc1cccc(Nc2ncnc3cc(OCCOC)c(OCCOC)cc23)c1 [erlotinib]
Procedure, shortened: (§1)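 K562 cells at 2×10^6 cells/mL were given 10 μM compound for 30 min. Aliquots then went through 3 min of heating across 48°C-58°C, were pooled, and were extracted in PBS with 0.5% NP-40 at 4°C, and the supernatant after 21,000xg for 90 min was quantified by TMTpro 16plex LC-MS/MS with channel sums equalised. Thermal stability relative to control samples, from duplicates, is given as log2 fold change.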

[2] = compound: C/C(=N\NC(=O)C1=CC(=CC=C1)S(=O)(=O)N2CCOCC2)/C3=C(C=CC(=C3)Cl)O
Procedure, shortened: as §1

[3] = compound: C1=CC(=C(C=C1Cl)C2=NC3=NC=CN=C3C(=N2)NC4=CC=NC=C4)F
Procedure, shortened: as §1

[4] = compound: C1=CC(=CC=C1C2=NC3=C(N2)C=C(C=C3)C(=O)N)OC4=CC=C(C=C4)Cl
Procedure, shortened: as §1

[5] = compound: C1=CC2=C(C=CC(=C2)/C=C\3/C(=O)NC(=NCC4=CC=CS4)S3)N=C1
Procedure, shortened: as §1

[6] = compound: C1=CC2=NC=CN=C2C=C1/C=C/3\C(=O)NC(=O)S3
Procedure, shortened: as §1

[7] = compound: C1=CC=C(C=C1)C2=NC(=C(N2)C3=CC=NC=C3)C4=CC(=C(C=C4)Cl)O
Procedure, shortened: as §1

[8] = compound: C1=CC=C2C(=C1)C3=NNC4=CC=CC(=C43)C2=O
Procedure, shortened: as §1

[9] = compound: C1CCN(C1)C(=O)NC2=CC=CC(=C2)NC3=NC=C(C(=N3)NCCC4=CN=CN4)Br
Procedure, shortened: as §1

[10] = compound: C1CN(CCC1(CC2=CC=C(C=C2)Cl)N)C3=NC=NC4=C3C=CN4
Procedure, shortened: as §1

[11] = compound: C1COCCN1CCN2C3=CC=CC=C3N=C2NC(=O)C4=CC(=CC=C4)[N+](=O)[O-] [IRAK-1-4 Inhibitor I]
Procedure, shortened: as §1

[12] = compound: C=CC(=O)N1CCC[C@@H](n2nc(-c3ccc(Oc4ccccc4)cc3)c3c(N)ncnc32)C1 [ibrutinib]
Procedure, shortened: as §1

[13] = compound: CC(=O)c1cnc2ccc(-c3cc(Cl)c(O)c(Cl)c3)nc2c1N[C@H]1CC[C@H](CN(C)C)CC1
Procedure, shortened: as §1

[14] = compound: CC(C)(C)Cn1c(N)nc2ccc(-c3[nH]c(C(C)(C)C)nc3-c3ccc(F)cc3)nc21 [ralimetinib]
Procedure, shortened: as §1

[15] = compound: CC(C)(O)CC(=O)NCCn1ccc2ncnc(Nc3ccc(Oc4cccc(C(F)(F)F)c4)c(Cl)c3)c21
Procedure, shortened: as §1

[16] = compound: CC(C)C1=C2N=C(C=C(N2N=C1)NCC3=CC=CC=C3)NCCCCCCN
Procedure, shortened: as §1

[17] = compound: CC(C)C[C@@H](C=O)NC(=O)[C@H](CC(C)C)NC(=O)[C@H](CC(C)C)NC(=O)OCc1ccccc1
Procedure, shortened: as §1

[18] = compound: CC(C)N(C[C@H]1O[C@@H](n2cnc3c(N)ncnc32)[C@H](O)[C@@H]1O)[C@H]1C[C@@H](CCc2nc3cc(C(C)(C)C)ccc3[nH]2)C1 [pinometostat]
Procedure, shortened: as §1

[19] = compound: CC1=C(C(CC(=O)N1)C2=CC=C(C=C2)C(F)(F)F)C(=O)NC3=C(C=C4C(=C3)C=NN4)F
Procedure, shortened: as §1

[20] = compound: CC1=C(C2=C(C=C1)C(=O)C3=CC=CC=C3N2CCCN)C
Procedure, shortened: as §1

Measured: log2 fold change

ROCK2 (UniProt O75116)
inactive: [1] 0.05 | [2] 0.02 | [3] 0.031 | [4] 0.003 | [5] 0.158 | [6] 0.126 | [7] -0.009 | [8] -0.071 | [9] 0.036 | [10] 0.099 | [11] -0.037 | [12] -0.052 | [13] -0.137 | [14] 0.032 | [15] -0.049 | [16] -0.138 | [17] 0.034 | [18] 0.021 | [20] 0
active: [19] 0.29

SIRT2 (UniProt Q8IXJ6)
inactive: [1] 0.03 | [2] 0.055 | [3] 0.001 | [4] 0.054 | [5] -0.113 | [6] 0.017 | [7] 0.051 | [8] 0.029 | [9] 0.025 | [10] 0.016 | [11] 0.047 | [12] -0.003 | [13] -0.003 | [14] -0.023 | [15] 0.041 | [16] -0.033 | [17] 0.028 | [18] -0.002 | [19] -0.075 | [20] -0.022

RB1CC1 (UniProt Q8TDY2)
Sequence of UniProt Q8TDY2 (Q8TDY2 whole entry, looked up): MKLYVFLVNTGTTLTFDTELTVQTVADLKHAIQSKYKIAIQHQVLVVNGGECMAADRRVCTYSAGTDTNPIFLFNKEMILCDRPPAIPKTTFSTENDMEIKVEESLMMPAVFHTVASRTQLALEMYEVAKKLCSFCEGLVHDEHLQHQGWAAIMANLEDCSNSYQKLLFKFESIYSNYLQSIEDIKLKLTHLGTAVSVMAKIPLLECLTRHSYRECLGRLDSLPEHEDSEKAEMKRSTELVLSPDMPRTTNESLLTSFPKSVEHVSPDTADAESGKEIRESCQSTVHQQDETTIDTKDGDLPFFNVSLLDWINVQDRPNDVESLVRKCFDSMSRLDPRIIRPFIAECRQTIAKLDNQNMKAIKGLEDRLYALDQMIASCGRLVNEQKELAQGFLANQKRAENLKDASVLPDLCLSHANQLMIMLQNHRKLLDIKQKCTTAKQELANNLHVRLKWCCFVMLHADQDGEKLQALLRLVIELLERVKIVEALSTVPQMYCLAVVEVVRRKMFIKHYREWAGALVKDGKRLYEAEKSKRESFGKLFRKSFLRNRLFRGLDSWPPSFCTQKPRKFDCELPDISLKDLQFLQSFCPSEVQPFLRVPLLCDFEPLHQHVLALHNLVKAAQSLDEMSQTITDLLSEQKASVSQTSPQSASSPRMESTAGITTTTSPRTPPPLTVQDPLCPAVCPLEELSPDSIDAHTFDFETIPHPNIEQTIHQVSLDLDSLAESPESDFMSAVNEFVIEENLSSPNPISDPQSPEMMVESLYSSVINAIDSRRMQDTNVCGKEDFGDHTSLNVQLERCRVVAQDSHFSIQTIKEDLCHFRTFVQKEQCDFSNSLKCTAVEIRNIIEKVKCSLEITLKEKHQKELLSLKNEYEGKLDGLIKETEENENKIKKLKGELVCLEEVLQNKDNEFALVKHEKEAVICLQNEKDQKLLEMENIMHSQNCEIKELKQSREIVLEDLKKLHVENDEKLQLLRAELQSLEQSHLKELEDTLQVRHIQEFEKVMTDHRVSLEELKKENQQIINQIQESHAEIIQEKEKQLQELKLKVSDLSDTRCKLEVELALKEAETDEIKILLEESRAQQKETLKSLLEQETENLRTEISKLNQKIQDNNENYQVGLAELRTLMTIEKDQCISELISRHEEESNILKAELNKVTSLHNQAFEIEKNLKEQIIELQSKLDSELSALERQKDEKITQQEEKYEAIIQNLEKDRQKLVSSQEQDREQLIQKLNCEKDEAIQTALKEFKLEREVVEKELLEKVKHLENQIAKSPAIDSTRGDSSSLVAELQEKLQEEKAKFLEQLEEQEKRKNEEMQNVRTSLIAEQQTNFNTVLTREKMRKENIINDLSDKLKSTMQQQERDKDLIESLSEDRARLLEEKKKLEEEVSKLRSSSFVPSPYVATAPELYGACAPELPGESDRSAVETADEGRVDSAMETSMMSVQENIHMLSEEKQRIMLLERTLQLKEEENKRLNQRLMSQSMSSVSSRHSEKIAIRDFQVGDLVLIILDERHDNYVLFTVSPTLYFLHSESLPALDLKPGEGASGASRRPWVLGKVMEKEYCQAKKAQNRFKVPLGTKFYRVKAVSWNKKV
inactive: [1] 0.119 | [2] -0.066 | [3] 0.102 | [4] 0.046 | [5] 0.211 | [6] -0.07 | [7] 0.015 | [8] 0.03 | [9] -0.024 | [10] 0.022 | [11] 0.092 | [12] 0.094 | [13] 0.045 | [14] 0.089 | [15] -0.11 | [16] 0.045 | [17] 0.03 | [18] -0.023 | [19] -0.015 | [20] 0.041

RABGGTA (UniProt Q92696)
Sequence of UniProt Q92696 (Q92696 whole entry, looked up): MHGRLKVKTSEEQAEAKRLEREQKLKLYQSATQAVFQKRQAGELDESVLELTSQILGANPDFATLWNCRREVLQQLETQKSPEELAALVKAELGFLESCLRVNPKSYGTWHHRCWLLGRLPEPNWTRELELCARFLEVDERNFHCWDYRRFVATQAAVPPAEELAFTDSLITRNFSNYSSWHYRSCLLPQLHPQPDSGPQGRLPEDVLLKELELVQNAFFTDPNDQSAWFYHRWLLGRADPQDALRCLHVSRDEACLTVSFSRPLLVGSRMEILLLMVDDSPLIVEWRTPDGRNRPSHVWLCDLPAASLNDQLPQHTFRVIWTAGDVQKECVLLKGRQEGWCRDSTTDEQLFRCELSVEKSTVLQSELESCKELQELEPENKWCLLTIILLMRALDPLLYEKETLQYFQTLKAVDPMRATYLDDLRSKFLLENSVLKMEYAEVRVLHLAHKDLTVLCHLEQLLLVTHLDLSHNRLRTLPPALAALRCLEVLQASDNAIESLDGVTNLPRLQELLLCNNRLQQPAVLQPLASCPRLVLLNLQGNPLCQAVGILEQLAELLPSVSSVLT
inactive: [1] 0.068 | [2] 0.018 | [3] 0.065 | [4] 0.001 | [5] 0.063 | [6] 0.025 | [7] 0.036 | [8] 0.043 | [9] 0.005 | [10] 0.122 | [11] 0.064 | [12] -0.021 | [13] -0.02 | [14] -0.038 | [15] -0.021 | [16] 0.049 | [17] -0.041 | [18] -0.027 | [19] 0 | [20] 0.046

SGPL1 (UniProt O95470)
Sequence of UniProt O95470 (O95470 whole entry, looked up): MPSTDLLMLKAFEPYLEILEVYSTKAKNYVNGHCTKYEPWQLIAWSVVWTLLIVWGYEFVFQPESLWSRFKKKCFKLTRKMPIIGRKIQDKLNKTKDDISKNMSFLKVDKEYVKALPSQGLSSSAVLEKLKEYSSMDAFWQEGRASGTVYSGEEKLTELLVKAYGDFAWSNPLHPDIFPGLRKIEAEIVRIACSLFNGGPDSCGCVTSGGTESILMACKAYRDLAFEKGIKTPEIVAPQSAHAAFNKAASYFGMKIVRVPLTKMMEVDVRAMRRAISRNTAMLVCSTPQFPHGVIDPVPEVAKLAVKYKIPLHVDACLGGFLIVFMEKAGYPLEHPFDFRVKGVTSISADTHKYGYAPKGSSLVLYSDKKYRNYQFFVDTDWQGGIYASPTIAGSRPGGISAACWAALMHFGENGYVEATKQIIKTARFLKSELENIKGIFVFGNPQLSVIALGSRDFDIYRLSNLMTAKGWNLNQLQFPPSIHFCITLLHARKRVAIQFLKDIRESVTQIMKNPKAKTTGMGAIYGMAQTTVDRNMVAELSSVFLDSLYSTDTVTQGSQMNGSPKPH
inactive: [1] -0.038 | [2] -0.019 | [3] -0.088 | [4] -0.047 | [5] 0.05 | [6] -0.029 | [7] 0.01 | [8] -0.001 | [9] -0.035 | [10] -0.145 | [11] -0.05 | [12] -0.018 | [13] -0.045 | [14] 0.159 | [15] 0.017 | [16] 0.06 | [17] 0.002 | [18] 0.1 | [19] -0.025 | [20] 0.146

RPRD1B (UniProt Q9NQG5)
Sequence of UniProt Q9NQG5 (Q9NQG5 whole entry, looked up): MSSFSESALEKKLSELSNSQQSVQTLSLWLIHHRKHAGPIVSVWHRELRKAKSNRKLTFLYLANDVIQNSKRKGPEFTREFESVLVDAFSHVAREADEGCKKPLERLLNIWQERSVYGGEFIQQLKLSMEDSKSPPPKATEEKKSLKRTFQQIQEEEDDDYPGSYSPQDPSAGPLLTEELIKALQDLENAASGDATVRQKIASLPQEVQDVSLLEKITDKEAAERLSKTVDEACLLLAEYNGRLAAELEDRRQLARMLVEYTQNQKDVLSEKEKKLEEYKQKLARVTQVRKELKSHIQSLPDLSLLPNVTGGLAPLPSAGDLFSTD
inactive: [1] -0.065 | [2] 0.086 | [3] 0.036 | [4] 0.028 | [5] 0.063 | [6] 0.052 | [7] 0.042 | [8] -0.005 | [9] 0.009 | [10] -0.046 | [11] 0 | [12] -0.021 | [13] -0.017 | [14] 0 | [15] -0.06 | [16] -0.018 | [17] -0.028 | [18] -0.038 | [19] 0.022 | [20] 0.104

RAC3 (UniProt P60763)
inactive: [1] 0.05 | [2] -0.016 | [3] 0.029 | [4] -0.042 | [5] 0.009 | [6] 0.02 | [7] -0.009 | [8] -0.09 | [9] -0.007 | [10] 0.005 | [11] 0.115 | [12] 0.022 | [13] 0.104 | [14] -0.008 | [15] 0.032 | [16] 0.082 | [17] -0.009 | [18] -0.081 | [19] 0.003 | [20] 0.102

RANBP2 (UniProt P49792)
inactive: [1] -0.107 | [2] 0.007 | [3] 0.062 | [4] 0.081 | [5] 0.082 | [6] 0.003 | [7] -0.007 | [8] -0.028 | [9] 0.005 | [10] 0 | [11] 0.024 | [12] 0.035 | [13] 0.081 | [14] 0.022 | [15] -0.043 | [16] -0.136 | [17] 0.024 | [18] -0.017 | [19] 0.169 | [20] 0.076

RBM22 (UniProt Q9NW64)
Sequence of UniProt Q9NW64 (Q9NW64 whole entry, looked up): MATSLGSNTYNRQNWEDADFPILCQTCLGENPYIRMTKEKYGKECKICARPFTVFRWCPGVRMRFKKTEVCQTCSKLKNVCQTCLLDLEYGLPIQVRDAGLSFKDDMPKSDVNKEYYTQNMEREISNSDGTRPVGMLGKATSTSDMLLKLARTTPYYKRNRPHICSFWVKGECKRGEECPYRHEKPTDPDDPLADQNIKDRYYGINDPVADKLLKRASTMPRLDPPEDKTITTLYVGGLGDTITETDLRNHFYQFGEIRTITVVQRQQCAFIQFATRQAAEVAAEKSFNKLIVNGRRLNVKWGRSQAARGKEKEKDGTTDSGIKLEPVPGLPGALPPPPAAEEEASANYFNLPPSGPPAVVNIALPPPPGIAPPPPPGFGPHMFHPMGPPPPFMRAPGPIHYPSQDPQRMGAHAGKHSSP
inactive: [1] -0.013 | [2] -0.037 | [3] -0.061 | [4] -0.009 | [5] -0.117 | [6] 0.038 | [7] -0.084 | [8] -0.051 | [9] 0 | [10] 0.121 | [11] 0.014 | [12] -0.032 | [13] 0.029 | [14] 0.048 | [15] 0.071 | [16] 0.068 | [17] 0.104 | [18] 0.015 | [19] 0.041 | [20] 0.124

RPS13 (UniProt P62277)
inactive: [1] -0.156 | [2] -0.17 | [3] -0.544 | [4] 0.088 | [5] -0.11 | [6] -0.053 | [7] -0.088 | [8] -0.015 | [9] 0.101 | [10] -0.184 | [11] -0.096 | [12] 0.035 | [13] 0.103 | [14] 0.13 | [15] 0.071 | [16] -0.031 | [17] 0.137 | [18] 0.345 | [19] 0.035
active: [20] -0.759

RPA1 (UniProt P27694)
inactive: [1] 0.003 | [2] 0.07 | [3] 0.147 | [4] 0.008 | [5] -0.005 | [6] 0.003 | [7] 0.027 | [8] 0.075 | [9] -0.013 | [10] -0.021 | [11] -0.026 | [12] -0.022 | [13] -0.03 | [14] -0.008 | [15] -0.053 | [16] -0.019 | [17] -0.027 | [18] -0.021 | [19] -0.007 | [20] 0.202

SEC31A (UniProt O94979)
inactive: [1] 0.049 | [2] 0.023 | [3] 0.006 | [4] -0.025 | [5] 0.094 | [6] 0.016 | [7] -0.045 | [8] 0.023 | [9] -0.06 | [10] -0.025 | [11] -0.076 | [12] -0.11 | [13] 0.005 | [14] 0.028 | [15] -0.054 | [16] -0.008 | [17] 0.033 | [18] 0.071 | [19] 0.016 | [20] 0.095

RRP12 (UniProt Q5JTH9)
inactive: [1] 0.074 | [2] -0.3 | [3] -0.172 | [4] 0.028 | [5] -0.04 | [6] 0.038 | [7] 0.166 | [8] 0.205 | [9] 0.079 | [10] 0.054 | [11] -0.018 | [12] -0.1 | [13] 0.201 | [14] 0.331 | [15] 0.006 | [16] 0.272 | [17] 0.243 | [18] 0.315 | [19] -0.051 | [20] -0.107

RPS4X (UniProt P62701)
inactive: [1] -0.177 | [2] -0.092 | [3] -0.37 | [4] 0.054 | [5] -0.042 | [6] -0.033 | [7] -0.043 | [8] 0.043 | [9] 0.076 | [10] -0.221 | [11] -0.129 | [12] 0.025 | [13] 0.126 | [14] 0.106 | [15] 0.003 | [16] -0.025 | [17] 0.074 | [18] 0.273 | [19] 0.048
active: [20] -0.679

RAB5C isoform 2 (UniProt P51148)
Sequence of UniProt P51148 (P51148 whole entry, looked up): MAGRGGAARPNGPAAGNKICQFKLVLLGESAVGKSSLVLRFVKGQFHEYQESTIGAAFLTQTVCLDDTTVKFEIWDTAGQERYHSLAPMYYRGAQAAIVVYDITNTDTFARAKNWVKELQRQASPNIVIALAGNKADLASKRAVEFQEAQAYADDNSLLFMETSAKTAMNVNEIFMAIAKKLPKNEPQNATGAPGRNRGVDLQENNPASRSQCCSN
inactive: [1] 0 | [2] 0.042 | [3] 0.066 | [4] 0.015 | [5] -0.083 | [6] 0.014 | [7] 0.012 | [8] 0.015 | [9] -0.003 | [10] 0.043 | [11] 0.015 | [12] 0.017 | [13] 0.039 | [14] 0.027 | [15] -0.012 | [16] 0.064 | [17] -0.042 | [18] -0.028 | [19] 0.028 | [20] -0.032

RPTOR (UniProt Q8N122)
Sequence of UniProt Q8N122 (Q8N122 whole entry, looked up): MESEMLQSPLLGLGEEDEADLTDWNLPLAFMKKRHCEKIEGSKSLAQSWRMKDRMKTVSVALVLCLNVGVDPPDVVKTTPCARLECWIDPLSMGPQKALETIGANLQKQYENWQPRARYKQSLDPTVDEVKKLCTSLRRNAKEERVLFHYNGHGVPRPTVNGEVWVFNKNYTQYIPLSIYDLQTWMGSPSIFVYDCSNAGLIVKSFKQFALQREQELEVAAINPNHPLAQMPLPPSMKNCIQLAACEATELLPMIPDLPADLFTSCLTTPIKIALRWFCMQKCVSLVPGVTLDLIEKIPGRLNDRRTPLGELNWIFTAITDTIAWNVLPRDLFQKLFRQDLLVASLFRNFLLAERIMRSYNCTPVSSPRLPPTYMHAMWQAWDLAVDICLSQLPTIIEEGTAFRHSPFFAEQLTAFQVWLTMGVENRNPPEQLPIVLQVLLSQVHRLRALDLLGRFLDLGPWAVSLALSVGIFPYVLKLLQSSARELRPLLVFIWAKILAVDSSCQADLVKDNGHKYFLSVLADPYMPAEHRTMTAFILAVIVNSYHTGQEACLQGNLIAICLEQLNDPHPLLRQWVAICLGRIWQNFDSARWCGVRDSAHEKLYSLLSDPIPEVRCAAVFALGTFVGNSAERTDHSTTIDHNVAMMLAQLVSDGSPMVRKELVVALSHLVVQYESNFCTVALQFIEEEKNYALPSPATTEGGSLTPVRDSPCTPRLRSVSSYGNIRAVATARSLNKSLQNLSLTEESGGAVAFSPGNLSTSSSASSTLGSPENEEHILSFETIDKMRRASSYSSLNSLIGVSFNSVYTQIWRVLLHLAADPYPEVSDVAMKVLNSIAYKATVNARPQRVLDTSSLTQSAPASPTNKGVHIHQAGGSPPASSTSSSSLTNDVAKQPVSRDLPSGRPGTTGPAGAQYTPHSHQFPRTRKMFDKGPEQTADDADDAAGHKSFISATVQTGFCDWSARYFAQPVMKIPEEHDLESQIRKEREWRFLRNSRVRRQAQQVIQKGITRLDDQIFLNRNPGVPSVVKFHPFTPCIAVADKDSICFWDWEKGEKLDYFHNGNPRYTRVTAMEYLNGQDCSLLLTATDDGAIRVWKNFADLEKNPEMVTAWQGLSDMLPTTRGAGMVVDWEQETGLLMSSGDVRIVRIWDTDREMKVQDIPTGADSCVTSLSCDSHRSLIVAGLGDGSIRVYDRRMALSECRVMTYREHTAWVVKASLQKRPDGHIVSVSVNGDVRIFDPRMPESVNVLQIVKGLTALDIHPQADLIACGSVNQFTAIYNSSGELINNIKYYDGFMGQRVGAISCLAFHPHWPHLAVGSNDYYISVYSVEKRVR
inactive: [1] -0.034 | [2] 0.075 | [3] 0.036 | [4] -0.037 | [5] 0.039 | [6] 0.003 | [7] -0.038 | [8] -0.031 | [9] -0.042 | [10] -0.027 | [11] 0 | [12] 0.051 | [13] -0.145 | [14] -0.022 | [15] -0.129 | [16] -0.187 | [17] -0.011 | [18] -0.012 | [19] -0.03 | [20] 0.009
